“And” between values parts separate entries of the source, which are not always exact repeats. Identical values can stand only once. Records with an inconclusive call do not appear. More than one record can exist for a structure, and the calls need not agree. The source made the active and inactive calls. Rule for the calls, unless noted: active = hit-call score of the fitted dose curve at least 0.9, where 1 is the maximum; inconclusive = response in the unintended direction; inactive = score below 0.9.

A short description of experiment [1]: CPHEA_Stoker_NIS_Cytotoxicity: Cytotoxicity Assessment for CPHEA's Radioactive Iodide Uptake (RAIU) Assay for Sodium/Iodide Symporter (NIS) Inhibition, Stoker and Laws Labs (AID 2283897).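 For AC50: active means loss of ATP signal versus DMSO meaning cytotoxicity.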 An outline of the steps: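 CellTiter-Glo ATP luminescence gauged viability in HEK293T cells expressing human NIS after 2 h chemical exposure. Concentrations ran 0.001–100 uM in 0.5% DMSO; DMSO served as baseline for the loss-of-signal fit.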

Experiment [2] concerns zebrafish Estrogen Receptor (ER2b), gene 317733. The experiment in a line: ATG_zfER2b_XSP2: Attagene TRANS-FACTORIAL Multi-Species (XSP2) HepG2 Assay for zebrafish Estrogen Receptor (ER2b) (AID 2283823).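 Note: fitted upward as reporter gain over DMSO so potency reflects activation.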 Summed up: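 Read-out: fluorescent reporter mRNA, measured by RT-PCR then capillary electrophoresis after HpaI digestion. HepG2 cells carried transiently transfected multi-reporter TRANS constructs (NR-Gal4 chimeras); 24 h chemical exposure; activity scored upward versus DMSO control.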

Experiment [3] deals with frog Androgen Receptor (AR), gene 399456. The experiment in a line: ATG_frAR_XSP2: Attagene TRANS-FACTORIAL Multi-Species (XSP2) HepG2 Assay for frog Androgen Receptor (AR) (AID 2283824).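 Note: reporter mRNA from GAL4-UAS units driven by Xenopus AR-Gal4 chimera; actives raise reporter signal above DMSO so AC50 reflects agonist-like induction.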 An outline of the steps:
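Reporter transcript induction, read by RT-PCR with fluorescent capillary electrophoresis, in human liver HepG2 cells carrying an exogenous Xenopus AR-Gal4 fusion and GAL4-driven reporters; chemical exposure 24 hours, activity scored upward against DMSO controls.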

Experiment [4] deals with zebrafish Androgen Receptor (AR), gene 100005148. The experiment is described as follows: ATG_zfAR_XSP2: Attagene TRANS-FACTORIAL Multi-Species (XSP2) HepG2 Assay for zebrafish Androgen Receptor (AR) (AID 2283825).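 Note: hits raise reporter mRNA above DMSO so AC50 reflects agonist-type gain.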 Summed up:
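After 24 h compound exposure in medium with 3 nM 6-alpha-fluorotestosterone plus 1.5 nM norgestrel, HepG2 cells carrying zebrafish AR–GAL4 reporter constructs were assessed for reporter mRNA gain by RT-PCR and capillary electrophoresis.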

Experiment [5] has as its system frog Estrogen Receptor (ER2), gene 100174814. The experiment is described as follows: ATG_frER2_XSP2: Attagene TRANS-FACTORIAL Multi-Species (XSP2) HepG2 Assay for frog Estrogen Receptor (ER2) (AID 2283828). An outline of the steps: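 Induction of reporter mRNA, baseline set by DMSO, is the endpoint. The panel was run in transfected HepG2 cells over 24 h, with 3 nM 6-alpha-fluorotestosterone and 1.5 nM norgestrel present to stimulate androgen receptor.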

The target in experiment [6] is Peroxisome proliferator-activated receptor gamma (Homo sapiens) (UniProt P37231). The experiment is described as follows: ATG_hPPARg_XSP2: Attagene TRANS-FACTORIAL Multi-Species (XSP2) HepG2 Assay for human Peroxisome Proliferator-activated Receptor gamma (PPARg) (AID 2283829).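 Note: actives raise reporter mRNA above DMSO so AC50 reflects PPARg activation.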 An outline of the steps:
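HepG2 cells transiently transfected with multiplexed GAL4-UAS reporter units for chimeric NR-Gal4 receptors, dosed 24 h. Reporter mRNA quantified by RT-PCR, 6-FAM labeling, HpaI digestion and capillary electrophoresis; gain-of-signal fitted against DMSO baseline.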

For experiment [7], the target named is mouse Peroxisome Proliferator-activated Receptor gamma (PPARg), Pparg (gene 19016) (UniProt P37238). The experiment in a line: ATG_mPPARg_XSP2: Attagene TRANS-FACTORIAL Multi-Species (XSP2) HepG2 Assay for mouse Peroxisome Proliferator-activated Receptor gamma (PPARg) (AID 2283830).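 Note: hits are gains in reporter mRNA above DMSO so AC50 marks activation.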 Summed up:
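Multiplexed TRANS reporter readout: after 24 h chemical exposure of transfected HepG2 cells (with 3 nM 6-alpha-fluorotestosterone, 1.5 nM norgestrel present), RNA reverse-transcribed, amplified, 6-FAM-labelled and resolved by capillary electrophoresis; mouse PPARg-Gal4 induction scored against DMSO.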

For experiment [8], the target named is Nuclear receptor subfamily 1 group I member 2 (Mus musculus) (UniProt O54915). The experiment is described as follows: ATG_mPXR_XSP2: Attagene TRANS-FACTORIAL Multi-Species (XSP1) HepG2 Assay for mouse Pregnane X Receptor (PXR) (AID 2283831). Summed up: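 HepG2 cells transiently transfected with GAL4-UAS reporter units expressing chimeric NR-GAL4 proteins; reporter mRNA measured 24 h after dosing by RT-PCR with 6-FAM labelling and capillary electrophoresis, gain of signal relative to DMSO.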

Experiment [9] addresses zebrafish Thyroid Hormone Receptor alpha (TRa), thraa (gene 30670) (UniProt Q98867). The experiment in a line: ATG_zfTRa_XSP2: Attagene TRANS-FACTORIAL Multi-Species (XSP1) HepG2 Assay for zebrafish Thyroid Hormone Receptor alpha (TRa) (AID 2283832).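 Note: actives raise zebrafish TRa-Gal4 reporter transcript above DMSO baseline.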 Summed up:
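Readout is reporter mRNA induction, quantified by RT-PCR and capillary electrophoresis with fluorescent labelling, after 24 h compound exposure of transiently transfected HepG2 cells carrying NR-Gal4 chimera reporters. Activity fitted upward relative to DMSO.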

Experiment [10] relates to zebrafish Peroxisome Proliferator-activated Receptor gamma (PPARg), gene 557037. The experiment is described as follows: ATG_zfPPARg_XSP2: Attagene TRANS-FACTORIAL Multi-Species (XSP2) HepG2 Assay for zebrafish Peroxisome Proliferator-activated Receptor gamma (PPARg) (AID 2283833).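 Note: actives increase reporter signal over DMSO so AC50 reflects activation.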 Summed up:
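HepG2 cells transiently transfected with GAL4-UAS reporter units expressing a zebrafish PPARg–GAL4 chimera; compound exposure 24 h. Reporter mRNA quantified by RT-PCR with fluorescent labelling and capillary electrophoresis; gain of signal fitted relative to DMSO baseline.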

Experiment [11] deals with turtle Thyroid Hormone Receptor, alpha (TRa), gene 101949057. The experiment in a line: ATG_trTRa_XSP2: Attagene TRANS-FACTORIAL Multi-Species (XSP1) HepG2 Assay for turtle Thyroid Hormone Receptor, alpha (TRa) (AID 2283834).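 Note: hits raise reporter mRNA over the DMSO baseline so AC50 marks activators.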 An outline of the steps: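 HepG2 cells transiently transfected with multiplexed GAL4-UAS reporter units expressing chimeric NR-Gal4 proteins were dosed for 24 hours. Reporter mRNA was quantified by RT-PCR with 6-FAM labelling and capillary electrophoresis, gain of signal scored against DMSO.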

The target in experiment [12] is zebrafish Thyroid Hormone Receptor beta (TRb), thrb (gene 30607) (UniProt Q9PVE4). The experiment is described as follows: ATG_zfTRb_XSP2: Attagene TRANS-FACTORIAL Multi-Species (XSP1) HepG2 Assay for zebrafish Thyroid Hormone Receptor beta (TRb) (AID 2283836). Summed up:
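Reporter transcripts were measured by RT-PCR with fluorescent primer extension and capillary electrophoresis, 24 h after chemical dosing of transiently transfected HepG2 cells. Activity was scored as upward signal versus DMSO baseline.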

Experiment [13] addresses human Thyroid hormone Receptor alpha (TRa), THRA (gene 7067) (UniProt P10827). The experiment is described as follows: ATG_hTRa_XSP2: Attagene TRANS-FACTORIAL Multi-Species (XSP2) HepG2 Assay for human Thyroid hormone Receptor alpha (TRa) (AID 2283838). Summed up: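 Gain-of-signal in reporter mRNA, relative to DMSO, after 24 h dosing of transfected HepG2; quantitation by RT-PCR fragment analysis on capillary electrophoresis.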

In experiment [14] the target is frog Thyroid hormone Receptor alpha (TRa), thra-a (gene 397942) (UniProt P15204). The experiment in a line: ATG_frTRa_XSP2: Attagene TRANS-FACTORIAL Multi-Species (XSP2) HepG2 Assay for frog Thyroid hormone Receptor alpha (TRa) (AID 2283839).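 For AC50: AC50 reflects induction of frog TRa-driven reporter mRNA above DMSO baseline.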 An outline of the steps:
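HepG2 cells transiently transfected with multiplexed GAL4-UAS reporter units expressing chimeric frog TRα-Gal4; reporter mRNA read 24 h after dosing by RT-PCR, FAM-labelled primer extension, HpaI digest and capillary electrophoresis. Gain of signal fitted versus DMSO.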

Experiment [15] deals with human Thyroid hormone Receptor beta (TRb), THRB (gene 7068) (UniProt P10828). The experiment is described as follows: ATG_hTRb_XSP2: Attagene TRANS-FACTORIAL Multi-Species (XSP2) HepG2 Assay for human Thyroid hormone Receptor beta (TRb) (AID 2283840).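 Note: actives raise reporter mRNA so potency reflects agonist-like gain of signal.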 Summed up:
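HepG2 cells were transiently transfected with GAL4-UAS multiplexed reporter units expressing chimeric NR-Gal4 proteins, dosed 24 h; reporter mRNA was quantified by RT-PCR, fluorescent labeling, HpaI digestion and capillary electrophoresis, fitted for gain of signal versus DMSO.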

Experiment [16] is described as follows: ATG_M_61_XSP2: Attagene TRANS-FACTORIAL Multi-Species (XSP2) HepG2 Assay for M61 Transcription Factor (Internal Marker) (AID 2283835; active = hit-call score of the fitted dose curve at least 0.9, where 1 is the maximum; inactive = score below 0.9;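 note: active means a rise in signal above the DMSO baseline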). Summed up: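 Signal was mRNA induction detected as fluorescence after RT-PCR and capillary electrophoresis, analysed in the gain direction with DMSO as baseline. HepG2 cells transiently carrying reporter constructs received chemicals for 24 h.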

Experiment [17] in a line: CEETOX_H295R_11DCORT_noMTC: CeeTox H295R High-throughput Steroidogenesis Assay for 11-Deoxycortisol (11DCORT), maximum tolerated concentration (MTC) filtered results only (AID 2283911; active = hit-call score of the fitted dose curve at least 0.9, where 1 is the maximum; inactive = score below 0.9). To be noted: actives raise or lower the signal. An outline of the steps:
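HPLC-MS/MS read-out of 11-deoxycortisol after MTBE extraction of H295R medium. Cells: forskolin 10 uM pre-stimulation 48 h, chemical 48 h, 0.1% DMSO final. Bidirectional fit vs DMSO baseline; no MTC filtering.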

Experiment [18] is described as follows: CEETOX_H295R_OHPREG_noMTC: CeeTox H295R High-throughput Steroidogenesis Assay for OH-Pregnenolone (OHPREG), maximum tolerated concentration (MTC) filtered results only (AID 2283912; active = hit-call score of the fitted dose curve at least 0.9, where 1 is the maximum; inactive = score below 0.9). To be noted: actives raise or lower the signal. Summed up: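 Readout is HPLC-MS/MS quantification of 17alpha-hydroxypregnenolone released by forskolin-stimulated H295R cells over 48 h of chemical exposure, DMSO as baseline.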

Experiment [19] can be described thus: CEETOX_H295R_OHPROG_noMTC: CeeTox H295R High-throughput Steroidogenesis Assay for OH-Progesterone (OHPROG), maximum tolerated concentration (MTC) filtered results only (AID 2283914; active = hit-call score of the fitted dose curve at least 0.9, where 1 is the maximum; inactive = score below 0.9). To be noted: actives raise or lower the signal. Summed up:
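Analysis uses all tested concentrations, without maximum-tolerated-concentration screening by MTT. H295R cells, forskolin-primed (10 uM, 48 h), receive chemical for 48 h; hormone in medium measured by HPLC-MS/MS, with bidirectional curve fitting against DMSO.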

zebrafish Thyroid Hormone Receptor beta (TRb), thrb (gene 30607), sequence (Q9PVE4 whole entry, looked up): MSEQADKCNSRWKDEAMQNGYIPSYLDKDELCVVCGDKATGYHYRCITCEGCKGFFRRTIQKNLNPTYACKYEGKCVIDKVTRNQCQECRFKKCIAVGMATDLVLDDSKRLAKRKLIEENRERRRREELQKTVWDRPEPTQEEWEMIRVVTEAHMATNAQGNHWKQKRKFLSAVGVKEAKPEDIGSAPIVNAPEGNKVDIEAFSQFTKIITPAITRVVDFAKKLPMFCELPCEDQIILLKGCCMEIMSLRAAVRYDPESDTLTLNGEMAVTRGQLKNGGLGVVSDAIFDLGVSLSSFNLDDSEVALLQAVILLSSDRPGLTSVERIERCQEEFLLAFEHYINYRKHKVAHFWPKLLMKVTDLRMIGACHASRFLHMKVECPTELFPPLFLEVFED
frog Thyroid hormone Receptor alpha (TRa), thra-a (gene 397942), sequence (P15204 whole entry, looked up, the tested form may be a part): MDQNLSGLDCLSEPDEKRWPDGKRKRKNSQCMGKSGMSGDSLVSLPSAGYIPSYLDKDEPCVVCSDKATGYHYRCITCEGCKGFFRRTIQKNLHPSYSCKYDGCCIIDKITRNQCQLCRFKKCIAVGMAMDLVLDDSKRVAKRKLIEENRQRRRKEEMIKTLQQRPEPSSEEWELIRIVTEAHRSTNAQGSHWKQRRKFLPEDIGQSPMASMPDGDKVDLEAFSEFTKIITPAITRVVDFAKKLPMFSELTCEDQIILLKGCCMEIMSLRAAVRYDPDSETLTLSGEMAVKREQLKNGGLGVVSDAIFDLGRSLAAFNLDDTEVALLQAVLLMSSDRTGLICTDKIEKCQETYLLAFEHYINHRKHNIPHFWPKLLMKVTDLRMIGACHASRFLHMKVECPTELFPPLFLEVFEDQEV
mouse Peroxisome Proliferator-activated Receptor gamma (PPARg), Pparg (gene 19016), sequence (P37238 whole entry, looked up, the tested form may be a part): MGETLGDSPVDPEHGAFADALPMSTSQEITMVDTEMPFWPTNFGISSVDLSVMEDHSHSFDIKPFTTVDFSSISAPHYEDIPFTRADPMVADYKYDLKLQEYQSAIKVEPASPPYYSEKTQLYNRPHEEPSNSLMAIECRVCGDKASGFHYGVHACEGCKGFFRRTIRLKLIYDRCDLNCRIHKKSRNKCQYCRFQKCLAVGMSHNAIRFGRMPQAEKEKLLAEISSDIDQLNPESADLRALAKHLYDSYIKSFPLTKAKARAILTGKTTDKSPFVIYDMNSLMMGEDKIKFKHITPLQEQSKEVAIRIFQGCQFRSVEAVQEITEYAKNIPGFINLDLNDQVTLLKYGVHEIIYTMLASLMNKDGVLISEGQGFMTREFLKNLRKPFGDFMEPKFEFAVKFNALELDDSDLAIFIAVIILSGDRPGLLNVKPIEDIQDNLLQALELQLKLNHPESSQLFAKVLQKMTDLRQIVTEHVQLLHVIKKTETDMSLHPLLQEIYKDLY
human Thyroid hormone Receptor alpha (TRa), THRA (gene 7067), sequence (P10827 whole entry, looked up, the tested form may be a part): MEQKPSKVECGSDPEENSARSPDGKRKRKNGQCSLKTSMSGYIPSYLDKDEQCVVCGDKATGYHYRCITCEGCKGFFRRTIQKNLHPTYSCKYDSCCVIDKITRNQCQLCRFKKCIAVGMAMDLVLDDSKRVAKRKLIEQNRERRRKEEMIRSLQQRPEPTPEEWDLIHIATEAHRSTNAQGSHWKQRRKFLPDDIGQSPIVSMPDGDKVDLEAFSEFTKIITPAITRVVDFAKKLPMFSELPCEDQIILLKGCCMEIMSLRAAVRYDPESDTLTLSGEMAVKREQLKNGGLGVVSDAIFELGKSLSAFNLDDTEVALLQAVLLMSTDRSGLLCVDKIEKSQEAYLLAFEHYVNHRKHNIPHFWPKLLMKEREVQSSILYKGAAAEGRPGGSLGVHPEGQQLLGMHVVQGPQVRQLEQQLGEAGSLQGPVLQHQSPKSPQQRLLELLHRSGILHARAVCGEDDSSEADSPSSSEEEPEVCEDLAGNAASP
zebrafish Thyroid Hormone Receptor alpha (TRa), thraa (gene 30670), sequence (Q98867 whole entry, looked up, the tested form may be a part): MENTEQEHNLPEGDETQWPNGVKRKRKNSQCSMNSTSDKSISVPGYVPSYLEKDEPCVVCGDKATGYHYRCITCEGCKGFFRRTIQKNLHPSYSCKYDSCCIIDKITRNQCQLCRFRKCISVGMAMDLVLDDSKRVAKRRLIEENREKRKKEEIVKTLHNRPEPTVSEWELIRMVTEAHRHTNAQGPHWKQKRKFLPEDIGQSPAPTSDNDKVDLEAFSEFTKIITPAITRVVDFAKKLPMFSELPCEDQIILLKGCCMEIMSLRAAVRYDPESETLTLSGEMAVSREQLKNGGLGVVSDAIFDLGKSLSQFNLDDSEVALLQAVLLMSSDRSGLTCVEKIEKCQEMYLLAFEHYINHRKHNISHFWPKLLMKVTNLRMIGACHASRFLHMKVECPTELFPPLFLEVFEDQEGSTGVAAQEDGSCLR
Peroxisome proliferator-activated receptor gamma (Homo sapiens), sequence (P37231 whole entry, looked up, the tested form may be a part): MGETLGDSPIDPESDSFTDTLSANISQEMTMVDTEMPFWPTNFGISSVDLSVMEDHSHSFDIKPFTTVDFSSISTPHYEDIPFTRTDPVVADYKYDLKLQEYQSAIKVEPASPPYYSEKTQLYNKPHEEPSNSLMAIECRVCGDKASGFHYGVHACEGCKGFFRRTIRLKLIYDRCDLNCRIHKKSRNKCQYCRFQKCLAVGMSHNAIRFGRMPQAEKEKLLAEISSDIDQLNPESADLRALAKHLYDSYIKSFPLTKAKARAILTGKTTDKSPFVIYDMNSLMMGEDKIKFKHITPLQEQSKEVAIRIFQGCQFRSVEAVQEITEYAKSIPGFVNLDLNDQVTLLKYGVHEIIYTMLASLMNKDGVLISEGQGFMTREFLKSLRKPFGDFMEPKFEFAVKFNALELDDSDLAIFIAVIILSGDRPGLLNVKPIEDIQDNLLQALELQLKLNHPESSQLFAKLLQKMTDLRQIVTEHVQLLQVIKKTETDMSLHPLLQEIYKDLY
Nuclear receptor subfamily 1 group I member 2 (Mus musculus), sequence (O54915 whole entry, looked up, the tested form may be a part): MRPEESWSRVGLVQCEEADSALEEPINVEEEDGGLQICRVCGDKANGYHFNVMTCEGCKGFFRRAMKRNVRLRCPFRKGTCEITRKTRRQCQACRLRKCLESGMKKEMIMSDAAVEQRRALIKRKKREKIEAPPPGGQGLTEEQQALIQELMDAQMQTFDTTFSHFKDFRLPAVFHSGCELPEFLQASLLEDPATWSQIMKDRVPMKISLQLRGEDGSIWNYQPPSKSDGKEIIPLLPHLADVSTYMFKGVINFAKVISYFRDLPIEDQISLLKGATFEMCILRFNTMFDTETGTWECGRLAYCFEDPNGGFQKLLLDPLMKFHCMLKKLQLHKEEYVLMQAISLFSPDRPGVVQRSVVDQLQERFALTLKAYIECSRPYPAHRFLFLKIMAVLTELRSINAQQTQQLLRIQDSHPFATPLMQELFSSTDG
human Thyroid hormone Receptor beta (TRb), THRB (gene 7068), sequence (P10828 whole entry, looked up, the tested form may be a part): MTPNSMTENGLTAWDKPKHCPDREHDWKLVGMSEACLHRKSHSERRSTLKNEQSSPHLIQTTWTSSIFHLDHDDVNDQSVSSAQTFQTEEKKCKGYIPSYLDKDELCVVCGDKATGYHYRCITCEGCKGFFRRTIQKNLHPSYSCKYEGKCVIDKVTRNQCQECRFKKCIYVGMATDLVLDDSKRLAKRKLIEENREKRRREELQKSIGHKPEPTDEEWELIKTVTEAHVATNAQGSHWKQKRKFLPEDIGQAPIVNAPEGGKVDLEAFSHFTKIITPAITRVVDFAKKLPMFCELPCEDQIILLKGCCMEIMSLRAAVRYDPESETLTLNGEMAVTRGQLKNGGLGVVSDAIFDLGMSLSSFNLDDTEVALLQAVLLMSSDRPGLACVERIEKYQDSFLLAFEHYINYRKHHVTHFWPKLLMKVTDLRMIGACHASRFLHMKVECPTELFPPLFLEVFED

On to `Cc1ccc(O)c(C(C)(C)C)c1`, for which the result in [1] was inactive.
One may read the AC50 as the midpoint of the concentration-response curve, whichever way the signal moves. As to `O=C(Oc1ccccc1)c1ccc(O)cc1`, the AC50 is 51.2 µM (active) and 4.93 µM (active) in [2]; 72.4 µM (active) and 4.8 µM (active) in [5]; 100 µM (active) in experiment [6]; 68.1 µM (active) in [7]; 33.2 µM (active) in experiment [8]; 166 µM (active) in [14]. Also, the call in [3], in experiment [4], in experiment [6], in experiment [7], in experiment [9] and in experiment [10] was inactive. In addition, the result in [11], in experiment [12], in [13], in [14], in experiment [15] and in experiment [1] was inactive.
For the molecule `CC(C)C[C@H]1C(=O)N2CCC[C@H]2[C@]2(O)O[C@](NC(=O)[C@@H]3C=C4c5cccc6[nH]c(Br)c(c56)C[C@H]4N(C)C3)(C(C)C)C(=O)N12`, the result in experiment [1] was inactive.
As for `CN(CCOc1ccc(CC2SC(=O)NC2=O)cc1)c1ccccn1` (configuration not stated), the molecule was classed as inactive in experiment [5], in [10], in experiment [16], in experiment [12] and in experiment [14].
As to `c1ccc(CCCc2ccccn2)cc1`, the result in experiment [1] was inactive.
In the case of `Cc1ccc(C(C)C)cc1O`, the molecule was classed as inactive in [17] and in experiment [18]. In addition, the AC50 in experiment [19] was 33 µM (active).
On to `CSc1nc(NC2CC2)nc(NC(C)(C)C)n1`, for which the outcome in experiment [1] was inactive.
On the same count and under the same terms, under `CC(C)=CCCC(C)=CCCC(C)=CCO` stands “inactive”.
The same measure, in the same setting: under `CC(C)=CCC[C@](C)(O)[C@@H]1CC=C(C)CC1` stands “inactive”; under `BrC1CCC(Br)C(Br)CCC(Br)C(Br)CCC1Br` (configuration not stated), “inactive”; under `COc1cc(C(C)(C)C)c(O)c(C(C)(C)C)c1`, “inactive”.
`CCN(CC)c1ccc2c(-c3ccccc3C(=O)O)c3ccc(=[N+](CC)CC)cc-3oc2c1`: in experiment [1], the half-maximal activity concentration (AC50) is 13.3 µM (active).
In the case of `CCCCCCCCCCCCCOS(=O)(=O)O`, the outcome in experiment [1] was inactive.
On the same count and under the same terms, the entry for `Cc1ccc(S)cc1` is “inactive”.

For the origin of these results see PubChem BioAssay (EPA / NIEHS).
